# CYP2C19 inhib = human CYP2C19 inhibition; CYP2C19 Supersomes, luciferin-H EGE luminescence, 30 min; inhibition, % at 5 µM; 96,000 compounds, 21% hits;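 active = CYP2C19 inhibition above a set limit at 5 µM in the primary screen, cut at about 50% in these data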;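 also: plate controls were negative control wells for no effect and 2.5 mM tranylcypromine positive control for full effect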
# Target sequence (P33261 whole entry, looked up): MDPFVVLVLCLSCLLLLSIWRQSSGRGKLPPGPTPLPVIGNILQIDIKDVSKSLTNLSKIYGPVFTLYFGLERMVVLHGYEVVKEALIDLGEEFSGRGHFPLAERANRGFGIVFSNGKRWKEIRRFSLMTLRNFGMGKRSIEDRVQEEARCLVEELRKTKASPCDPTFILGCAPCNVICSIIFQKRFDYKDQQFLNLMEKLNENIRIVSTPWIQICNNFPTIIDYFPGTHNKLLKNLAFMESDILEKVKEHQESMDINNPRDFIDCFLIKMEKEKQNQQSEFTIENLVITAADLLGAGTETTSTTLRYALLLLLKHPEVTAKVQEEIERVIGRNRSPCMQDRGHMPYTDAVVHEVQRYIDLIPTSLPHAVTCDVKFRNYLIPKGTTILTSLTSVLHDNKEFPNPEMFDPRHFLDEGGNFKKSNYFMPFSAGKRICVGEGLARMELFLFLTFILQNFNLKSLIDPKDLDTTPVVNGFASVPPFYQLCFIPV
# CYP2C19 activ = increases human CYP2C19 enzyme activity; P33261; recombinant CYP2C19, luciferin-H EGE luminescence; active compounds read high; 0 = fully inhibited enzyme, 1 = untreated enzyme; activation factor at 5 µM; 96,000 tested, under 10 active;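 active = activation factor of at least 2 at 5 µM in the primary screen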;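 also: 0 = wells with 2.5 mM tranylcypromine and 1 = vehicle-only wells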
# Cav32 inh = inhibitors of human Cav3.2 T-type calcium channel. O95180. Cav3.2-expressing cells, Fluo-4 calcium fluorescence FDSS; active compounds read low. B-score at 10 µM. 100,000 compounds, 4% hits. AID 449739;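 active = single-dose well whose peak fluorescence ratio is a statistical outlier from its plate by either plate-standardised score or position-corrected B-score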
# CYP2C9 inh = inhibitors of human CYP2C9; P11712; CYP2C9 Supersomes, luciferin-H conversion, luminescence; inhibition, % at 5 µM; 96,000 compounds, 20% hits; AID 777;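 active = blocking of liver enzyme CYP2C9 beyond about 50% at 5 µM, limit read from the data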
# CYP2C9 activ = increases human cytochrome P450 2C9 activity. P11712. recombinant CYP2C9, luciferin-H conversion, luminescence; active compounds read high; factor 1 = untreated enzyme, 0 = blocked. activation factor at 5 µM. 96,000 compounds, 1.4% hits;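 active = activation factor of 2 or more for CYP2C9 at a 5 µM dose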;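 also: 0 = sulfaphenazole-blocked wells and 1 = vehicle-only wells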
# Starred values were filed as active, the others as inactive; x = no result shown. Shown are actives, neighbours in structure and some others; about 27% of the full set was active somewhere.
SMILES,CYP2C19 inhib,CYP2C19 activ,Cav32 inh,CYP2C9 inh,CYP2C9 activ
CCN1C[C@@]2(COC)C3[C@@H](OC)[C@H]4[C@@H]1[C@@]3(C1C[C@H]3[C@H](OC(C)=O)C1[C@]4(OC(C)=O)C[C@H]3OC)[C@@H](OC)C[C@H]2OC(C)=O (stereo partly specified),x,x,0.28,x,x
O=C(COc1ccc(Br)cc1)N1CCN(Cc2ccncc2)CC1,83*,0.2,-0.82,63*,0.4
CN(Cc1ccccc1)Cc1ccccc1OC(=O)N(C)C,54*,0.5,0.2,-6,1.1
CCN1/C(=C\C=C\C2=[N+](CC)c3ccccc3C2(C)C)C(C)(C)c2ccccc21,92*,0.1,x,69*,0.3
C[C@H]1CCCC(=O)CCC/C=C/c2cc(O)cc(O)c2C(=O)O1,88*,0.1,-0.37,90*,0.1
COc1ccccc1-n1c(O)c(C=NCCN2CCNCC2)c(=O)[nH]c1=O,35,0.7,0.011,58*,0.4
CCCCCn1c(N)c(C(=O)NCCN2CCOCC2)c2nc3ccccc3nc21,1,1,x,7,0.9
O=C(O)c1nonc1-c1nonc1C(=O)O,3,1,0.84,0,1
CC1=NCCc2c1[nH]c1ccccc21,x,x,0.1,x,x
Cc1cccc(-n2c(-c3ccco3)nc3ccccc3c2=O)n1,2,1,-0.77,18,0.8
CC(=O)OC1N=C(c2ccccc2)c2ccccc2NC1=O (stereo unspecified),5,0.9,0.86,1,1
Cc1c(/C=N/O)c2ccccc2n1C,x,x,-0.33,x,x
CCOP1(=S)Oc2cc3c(cc2C(C(=O)OC)(C(F)(F)F)O1)OCO3 (stereo unspecified),98*,0,-0.35,89*,0.1
COc1cccc(-c2cc(C(F)(F)F)n3nc(C(=O)N4CCC5(CC4)OCCO5)cc3n2)c1,77*,0.2,-0.6,69*,0.3
CCC(=NCc1cccnc1)c1c(O)n(Cc2ccccc2)c(=O)[nH]c1=O,95*,0,1.5,69*,0.3
O=c1c2ccccc2nc(-c2cccs2)n1-c1cnccn1,7,0.9,-0.094,6,0.9
O=C(c1cc(Br)ccc1Cl)N1CCC2(CC1)OCCO2,98*,0,-0.17,54*,0.5
O=C1CN=C(c2ccccc2)c2ccccc2N1Cc1ccc(C(F)(F)F)cc1,44,0.6,-2.9,22,0.8
COc1ccc2nc(NC(=O)CCc3nc(C4=CCN(C)CC4)no3)sc2c1,36,0.6,x,75*,0.2
O=C(Cn1ncc2c3ccccc3n(Cc3ccccc3)c2c1=O)N1CCC2(CC1)OCCO2,22,0.8,-11*,53*,0.5
CC1=NN(c2ccccc2)C(=O)C1/C=C1\C(=O)NC(=O)N(c2ccc(C)c(C)c2)C1=O (stereo unspecified),-15,1.1,x,68*,0.3
COC(=O)C(O)(c1c(C)[nH]n(-c2ccccc2)c1=O)C(F)(F)F (stereo unspecified),1,1,0.41,46,0.5
COCCNC(=O)c1c(NC(=O)c2ccco2)n(Cc2ccccc2)c2nc3ccccc3nc12,38,0.6,-2.9,76*,0.2
CN1C2CCC1CC(=NO)C2,x,x,0.43,x,x
CCCC12CN3CN(C1)CC(CCC)(C3)C2O (stereo unspecified),-6,1.1,x,-3,1
SMILES,CYP2C19 inhib,CYP2C19 activ,Cav32 inh,CYP2C9 inh,CYP2C9 activ
O=c1[nH]c(=O)n(C2CCCCCC2)c(O)c1C=NCCCN1CCOCC1,10,0.9,1.8,34,0.7
O=C(COC(=O)Cc1ccccc1)Nc1ncc(Cl)cc1Cl,58*,0.4,x,16,0.8
O=P(NS(=O)(=O)c1ccc(Br)cc1)(Oc1ccccc1)Oc1ccccc1,42,0.6,-0.24,98*,0
O=C(Cc1ccccc1)Oc1ccccc1N1C(=O)CCC1=O,-17,1.2,0.04,-20,1.2
COc1cc(/C=N/NP(=S)(c2ccccc2)c2ccccc2)ccc1O,42,0.6,-1.3,82*,0.2
O=c1cccc2n1CC1CC2CN(Cc2c(Cl)cccc2Cl)C1 (stereo unspecified),97*,0,-1.6,70*,0.3
CC/C(=C\C=C\[C@@H]1C=C[C@@H]2CCC[C@H]2[C@@H]1C(=O)c1ccc[nH]1)[C@@H]1O[C@@H]([C@@H](C)C(=O)O)CC[C@@H]1C,x,x,-8.5*,x,x
CCN(c1ccc(C(O)(C(=O)OC)C(F)(F)F)cc1)S(=O)(=O)c1ccccc1 (stereo unspecified),95*,0,-2.9*,79*,0.2
COc1ccc(CNC(=O)/C=C/c2ccc3[nH]cc(CCN(C)C)c3c2)cc1,x,x,-1.2,x,x
CC1(C)CC(=O)C(C=NCCN2CCN(C(=O)Cc3ccc(Cl)cc3)CC2)=C(O)C1,90*,0.1,0.8,63*,0.4
CCCCn1c(O)c(C(C)=NCc2cc(OC)cc(OC)c2)c(=O)[nH]c1=O,87*,0.1,-3.9,98*,0
N#Cc1ccc(N2CCNCC2)c(F)c1,-2,1,-0.054,-8,1.1
CC(=O)c1ccc2c(c1)OCO2,x,x,0.31,x,x
C[N+]12CCC(CC1)C(C#N)(N1CCOCC1)C2 (stereo unspecified),2,1,-0.17,2,1
CN1CCc2nc(N)c(C#N)c(-c3ccccc3)c2C1,-11,1.1,x,-10,1.1
Cc1ccc(N2C(=O)NC(=O)C3(Cc4ccccc4N4CCN(c5ccccc5)CC43)C2=O)cc1 (stereo unspecified),31,0.7,-6.8*,48,0.5
CCOC(=O)/C(CCCN(CC)CC)=N\O,-4,1,1.3,-1,1
O=c1[nH]c(=O)n(Cc2ccccc2)c(O)c1C=Nc1ccc(CN2CCOCC2)cc1,-15,1.1,0.18,-11,1.1
O=C(COc1ccc(Cl)cc1)N1CCN(C/C=C/c2ccccc2)CC1,4,1,-4.2,24,0.8
COc1ccc(CN2CCN(C(=O)COc3cccc(C)c3)CC2)c(OC)c1,12,0.9,0.85,-3,1
CC1(C)COC(Nc2cccc(Cl)c2)=N1,12,0.9,0.83,76*,0.2
CP(C)(=O)CCC(=O)O,-17,1.2,-0.37,-21,1.2
Oc1ccc(/C=N/NP(=S)(c2ccccc2)c2ccccc2)cc1,79*,0.2,x,86*,0.1
Cc1ccc(CN2CCN(CC(=O)N3CCC4(CC3)OCCO4)C2=O)cc1,26,0.7,0.16,21,0.8
